# RORgamma inh: inhibitors of mouse ROR gamma transcriptional activity | AID 2551 | P51450 | Drosophila S2 Gal4-RORgamma UAS-luciferase reporter, 20 h | Potency, µM (titrated, usually from 53.6 µM), for inactives: at the top dose activity change, negative = inhibition, usual class: inhibitors | actives 5.4% (n = 310,000); also: nearly all actives have a fitted effect of over 60% in size
# Target sequence (P51450 whole entry, looked up, the tested form may be a part): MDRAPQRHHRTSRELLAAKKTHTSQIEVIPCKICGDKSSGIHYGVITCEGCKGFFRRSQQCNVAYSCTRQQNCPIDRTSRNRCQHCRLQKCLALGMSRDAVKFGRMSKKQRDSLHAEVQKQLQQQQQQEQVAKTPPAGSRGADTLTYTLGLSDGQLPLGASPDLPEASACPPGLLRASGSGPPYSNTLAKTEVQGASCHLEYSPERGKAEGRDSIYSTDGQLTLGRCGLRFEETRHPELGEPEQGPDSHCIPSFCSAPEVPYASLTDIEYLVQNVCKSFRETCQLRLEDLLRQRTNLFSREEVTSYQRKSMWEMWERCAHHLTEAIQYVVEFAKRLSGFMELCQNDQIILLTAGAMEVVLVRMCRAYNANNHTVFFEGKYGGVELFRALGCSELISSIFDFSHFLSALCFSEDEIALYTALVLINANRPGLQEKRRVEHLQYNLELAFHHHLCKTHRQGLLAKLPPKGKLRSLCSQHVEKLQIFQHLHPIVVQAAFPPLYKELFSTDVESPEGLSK
#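 Schneider cells (Drosophila), stable Gal4 DBD–ROR gamma + UAS-luc; 1 hr cmpd preincubation; Cu2+ induction 700 uM final; 20 hr ambient; luminescence.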
# TDP1 inh: inhibitors of human tyrosyl-DNA phosphodiesterase TDP1 | Q9NUW8 | recombinant TDP1, AlphaScreen DNA substrate cleavage | Potency, µM (doses to about 130 µM), without a hit: at the top dose activity change, negative = inhibition, most hits filed as inhibitors | actives 0.28% (n = 350,000) | AID 485290; also: nearly all actives have a fitted effect of over 40% in size
#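 Steps: enzyme plus compound, 15 min RT; add biotin/phosphotyrosine-FITC oligonucleotide (15 nM final), react 5 min; add donor/acceptor beads (10 ug/ml final), 10 min; read AlphaScreen. Tdp1 at 1 nM final.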
# DT40 TDP1 no CPT: qHTS for Inhibitors of human tyrosyl-DNA phosphodiesterase 1 (TDP1): qHTS in cells in absence of CPT. DT40 Tdp1-/- hTDP1 cells, no CPT, ATP luminescence, 48 h. Potency, µM (series often up to 46.2 µM), for inactives: at the top dose activity change, negative = growth inhibition, hits mostly inhibitors. actives 15% (n = 420,000); also: nearly all actives have a fitted effect of over 55% in size
#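 DT40 Tdp1-/-;hTDP1 cells, no CPT (DMSO vehicle only), 400 cells/well; compounds pin-transferred; ≥48 hr, 37 °C; CellTiter-Glo 30 min RT dark, luminescence read.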
# VP16 counter: inhibits Gal4-VP16 luciferase reporter, ROR gamma counter-screen | Drosophila S2 Gal4-VP16 UAS-luciferase, luminescence, 20 h | Potency, µM (titrated, usually from 53.6 µM), for inactives: at the top dose activity, negative = inhibition, most hits filed as inhibitors | actives 3.5% (n = 310,000) | AID 2546;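 also: Gal4-VP16 expression switched on by copper sulfate through the metallothionein promoter; nearly all actives have a fitted effect of over 50% in size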
# TDP1 cell CPT: DT40-hTDP1 cell growth loss with CPT; actives 12% (n = 420,000); Potency, µM (top dose mostly 46.2 µM), for inactives: at the top dose activity change, negative = growth inhibition, actives largely listed as inhibitors; AID 686979; chicken DT40 Tdp1-/-;hTDP1 cells + 20 nM CPT, ATP luminescence, 48 h; also: nearly all actives have a fitted effect of over 55% in size
#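 Cell growth measured by CellTiter-Glo luminescence after a minimum 48 h, 37 C compound exposure with 20 nM CPT in Tdp1-knockout DT40 cells stably expressing hTDP1, seeded 400/well; qHTS titration format.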
# * = called active by the depositor; u = inconclusive; x = no result shown; ! = not confirmed by another sample; [ ] = another dose, or the depositor's remark. In the library only some 19% were active in any assay of this set; here they are far more common. Calls follow the shape of the dose curve; as a rule, active = well fitted curve in the direction sought with a large enough effect; inconclusive = small, poorly fitted or top-dose-only effect, or another doubt; inactive = no such curve, though single readings can be large; an effect the other way counts as inactive or inconclusive. % is scaled to controls: 0 for no effect and ±100 for the full control effect; potency is read from the fitted curve at half-maximal effect.
SMILES,RORgamma inh,TDP1 inh,DT40 TDP1 no CPT,VP16 counter,TDP1 cell CPT
CCc1ccc(C(O)c2ncc(-c3ccccc3OC)[nH]2)cc1 (stereo not drawn),x,x,18.4µM*,x,23.1µM*
CC(=O)Nc1ccc(N2CCN(c3ccc(C(F)(F)F)cn3)CC2)nc1,u,5.1%,u,13.5%,u
COc1ccc(/C=c2/sc3nc(-c4ccccc4)c(-c4ccccc4)n3c2=O)cc1,40.7%,0.6%,u,u,u
COc1ccccc1N1CCN(c2ccc3c(c2)S(=O)(=O)c2cccc(C(=O)NCc4ccc(F)cc4)c2C3=O)CC1,x,x,2.59µM*,x,u
CCOC(c1cc(OC)cc([N+](=O)[O-])c1OC)C(C)C(OC)[C@@H](C)/C=C/CC(=O)OC (stereo partly drawn),-10.8%[10 µM],0.5%[21 µM],x,-9.7%[10 µM],x
CCNC(=S)N(Cc1cccs1)Cc1cc2cc(OCC)ccc2[nH]c1=O,u,0.0%,16.4µM*,-5.7%,u
Cc1ccc(/C=C/c2ccc(=O)n(Cc3ccccc3Cl)n2)cc1,-1.7%,x,25.9µM*,-7.0%,16.4µM*
O=S(=O)(CCN1CCN(c2ccccc2O)CC1)c1cc(Cl)ccc1Cl,x,5.5%,u,x,u
CCOC(=O)C1=c2s/c(=C\c3cccnc3)c(=O)n2C(N)=C(C(=O)OC)C1c1cccnc1 (stereo not drawn),-26.2%,6.8%,14.6µM*,-22.5%,23.1µM*
Oc1csc(Cc2nc(-c3ccc4ccccc4c3)cs2)n1,11.2µM*,8.3%,14.6µM*,-36.2%,u
O=C(CSc1n[nH]c(=O)n1C1CC1)Nc1cc(Cl)ccc1Oc1ccccc1,5.6%,7.7%,14.6µM*,u,16.4µM*
CCOc1cc(S(=O)(=O)N2CCC(C(N)=O)CC2)ccc1F,3.8%,4.0%,-18.8%,12.6%,8.2%
CCOC(=O)c1c(-c2ccccc2)csc1NC(=O)COc1ccc2c(C)cc(=O)oc2c1,22.6%,0.0%,11.6µM*,-3.4%,u
CN(Cc1ccc(Br)cc1)CC(O)COc1cccc(Br)c1 (stereo not drawn),u,6.3%,u,u,u
Cc1cc(-c2nnc3sc(-c4ccc(Cl)cc4Cl)nn23)n[nH]1,0.7%,2.0%,u,2.7%,u
CC(CN(C)C)CN1c2ccccc2Sc2ccccc21 (stereo not drawn),-15.6%,12.0%,18.4µM*,4.8%,u
CCN(C(=O)CSc1ccccn1)C1CCCCC1,x,0.1%,14.6µM*,x,10.3µM*
CC(CCN1CCN=C1Nc1ccccc1)c1ccccc1 (stereo not drawn),-14.5%,x,u,-9.8%,u
C=CCOc1ccc(C2NC(=S)NC(C)=C2C(=O)c2ccccc2)cc1OC (stereo not drawn),u,-3.2%,u,u,u
CCN1C(=O)[C@H]2[C@@H](c3ccc(-c4ccc(F)cc4)cc3)N[C@@](C)(C(=O)OC)[C@H]2C1=O,x,-14.0%,20.6µM*,x,23.1µM*
CCOC(=O)OCC1OC(c2ccccc2)C=CC1Oc1ccc(F)cc1C (stereo not drawn),12.4%[10 µM],1.6%[21 µM],x,0.3%[10 µM],x
CCn1c(-c2cccc(Cl)c2)n[nH]c1=S,6.31µM*,-2.0%,1.1%,11.2µM*,-25.1%
COc1ccc2[nH]c(-c3ccc(C)cc3)cc(=O)c2c1,10µM*,2.6%,16.4µM*,7.94µM*,13µM*
O=S(=O)(c1ccc2ccccc2c1)N1CCNCC1,0.5%,x,9.2%,2.1%,0.3%
O=C(CCC(=O)Nc1cc(C(F)(F)F)ccc1Cl)N/N=C\c1cc([N+](=O)[O-])ccc1O,2.51µM*,x,8.2µM*,8.91µM*,10.3µM*
SMILES,RORgamma inh,TDP1 inh,DT40 TDP1 no CPT,VP16 counter,TDP1 cell CPT
CCC1CN2CCc3cc(OC)c(OC)cc3C2CC1CC1c2cc(OC)c(OC)cc2CCN1C(=O)C(Cc1c[nH]c2ccccc12)NC(=O)OC(C)(C)C (stereo not drawn),x,x,5.8µM*,x,6.51µM*
COc1cc(C2CC(=O)N(Cc3cccc(F)c3)c3ccccc3S2)cc(OC)c1OC (stereo not drawn),x,0.0%,x,x,x
O=C1CN(C(=O)c2ccc(S(=O)(=O)N3CCCC3)cc2)C(c2ccccc2)c2cc(Cl)ccc2N1 (stereo not drawn),x,0.0%,20.6µM*,x,u
O=C(NCc1cccc(Cl)c1)C1CCC(=O)N(CCCN2CCOCC2)C1 (stereo not drawn),-19.5%,x,25.1%,-1.1%,6.7%
COC(=O)C[C@H]1c2cc(F)cc(F)c2S(=O)(=O)N1C1CCN(Cc2ccccc2)CC1,x,x,6.51µM*,x,9.2µM*
O=S(=O)(NCCn1ccc2ccccc21)c1ccccc1,9.6%,1.1%,u,-3.5%,4.2%
O=C(Nc1nnc(SCc2ccc(F)cc2)s1)c1ccccn1,0.794µM*,7.5%,5.17µM*,1.41µM*,2.59µM*
Cc1c(C(=O)Nc2ccc(-n3cnnn3)cc2)oc2ccccc12,-0.5%,0.0%,u,0.0%,-23.6%
COc1cc(-c2nnc(COC(=O)c3cc(C)nc4ccc(C)cc34)o2)cc(OC)c1OC,-12.9%,6.6%,u,-7.1%,u
CCOc1ccc(-c2c(C(=O)N/N=C/c3cccc(Br)c3)nnn2-c2nonc2N)cc1,-29.0%,-3.7%,u,-19.5%,u
CN(c1nc2c(c(=O)n(C)c(=O)n2C)n1CC(=O)c1ccccc1)C1CCCCC1,22.7%,6.2%,23.1µM*,1.1%,u
CC1=C(C(=O)OC2CCCCC2)C(c2ccco2)C2=C(CC(C)(C)CC2=O)N1 (stereo not drawn),9.1%,-1.0%,u,-1.9%,18.4µM*
CCCCn1nnc(NC(=S)NC(=O)c2ccc(-c3cccc(Cl)c3Cl)o2)n1,1.26µM*,8.2%,23.1µM*,1.12µM*,10.3µM*
O=C1CCCC2=C1C(c1ccsc1)CC(=O)N2c1nnc(SCc2ccccc2)s1 (stereo not drawn),-17.9%,-1.3%,-8.3%,0.9%,-9.0%
O=C(Nc1ccccc1Cl)c1cc2ccccc2o/c1=N\O,u,x,10.3µM*,u,u
CCN1C(=O)[C@H]2[C@@H](c3ccc(-c4cccc(Cl)c4)cc3)N[C@@](C)(C(=O)OC)[C@H]2C1=O,x,-3.8%,13µM*,x,16.4µM*
N#CC1=C(N)NC(SCC(=O)O)=C(C#N)C12CCCC2,0.1%[10 µM],-2.0%,1.4%,-22.1%,-16.7%
COc1ccc(C(OCC(O)CN(C)C2CCCCC2)c2ccc(OC)cc2)cc1 (stereo not drawn),-30.8%,x,u,6.0%,16.4µM*
Cc1ccc(-n2c(SCC(=O)O)nc3sc4c(c3c2=O)CC(C)(C)SC4)cc1,x,x,17.6%,x,-1.1%
O=C(NCC(c1cccnc1)N1CCc2ccccc2C1)c1ccc(F)c(F)c1 (stereo not drawn),x,1.3%,7.31µM*,x,8.2µM*
Nn1c(Nc2ccccc2)nc2sc3c(c2c1=O)CCC3,44.9%,4.8%,2.91µM*,-25.1%,1.03µM*
CC(C)CC1C(=O)N(Cc2cn(CC3CCCCC3)nn2)CCS(=O)(=O)N1Cc1ccc(-c2ccc(Cl)c(Cl)c2)cc1 (stereo not drawn),x,x,16.4µM*,x,u
COc1ccc(-c2csc(C(C)(O)c3cccnc3)n2)cn1 (stereo not drawn),x,x,-27.0%,x,u
CC(C)C1C(=O)N(Cc2cn(CCC3OCCO3)nn2)CCS(=O)(=O)N1Cc1ccc(-c2cccc(N(C)C)c2)cc1 (stereo not drawn),x,x,u,x,-19.9%
